The values that follow come from PubChem BioAssay (NCATS).

Values without a mark were called inactive. Records with an inconclusive call do not appear. Where a call stands in place of a potency, no number is given. Active and inactive are the calls of the source. Unless noted, the call rests on the fitted dose curve; in most records, active means well fitted curve in the direction sought with a large enough effect; inconclusive means small, poorly fitted or top-dose-only effect, or another doubt; inactive means no such curve, though single readings can be large; an effect the other way counts as inactive or inconclusive.

Assay [1] concerns the target Cytochrome P450 3A4 (Homo sapiens) (UniProt P08684). The experiment in a line: qHTS Assay for Inhibitors and Substrates of Cytochrome P450 3A4 (AID 884). Further: series mostly up to about 57 µM; nearly all actives have a fitted effect of over 50% in size. Summed up: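 Luminescent readout of luciferin produced by CYP3A4 (20 nM) dealkylation of Luciferin-PPXE, 25 uM (its KM). NADPH-driven reaction ran 60 min at RT after 10 min compound preincubation; data scaled to 57 uM ketoconazole as 100% inhibition.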
(In general: Quantitative high-throughput screening tests each substance at several concentrations.)

The nature of assay [2]: Confirmation and Secondary Assay for Modulators of Hemoglobin Beta Chain Splicing at IVS2 654 locus (AID 910).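 Further: HeLa cells stably carrying EGFP split by mutant beta-globin IVS2-654 intron.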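 Further: potency means the concentration at half of the fitted maximal effect; potency of activators that raise GFP signal by restoring correct splicing.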 In a few lines: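 HeLa cells stably expressing EGFP interrupted by β-globin IVS2-654 intron, seeded overnight in Opti-MEM/2% FCS, then treated 2 days at 37 °C. Restored splicing read as total peak GFP intensity per well by laser scanning cytometry (488 nm excitation, 500–520 nm emission); 500 nM antisense PNA as control.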

Assay [3] addresses Cytochrome P450 2C9 (Homo sapiens) (UniProt P11712). The experiment in a line: qHTS Assay for Inhibitors and Substrates of Cytochrome P450 2C9 (AID 883). Further: nearly all actives have a fitted effect of over 60% in size. Summed up:
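Signal: luciferase luminescence reporting luciferin produced by CYP2C9. Conditions: 10nM enzyme, Luciferin-H 100uM at KM, 25mM KPO4, 37C, 60 min NADPH-driven reaction. Reference: 57uM sulphaphenazole as 100% inhibition.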

In assay [4] the target is Guanine nucleotide-binding protein G(i) subunit alpha-1 (Homo sapiens) (UniProt P63096). The assay is described as follows: qHTS Assay for Inhibitors of RGS12 GoLoco Motif Activity (Green Fluorophore) (AID 879).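 Further: negative values mean loss of peptide binding seen as reduced polarization.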 Summed up:
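A drop in FITC polarization marked displacement of the FITC-tagged RGS12 GoLoco peptide (10 nM) from Gαi1 (50 nM). Compounds were incubated 10 min at room temperature in Tris pH 7.5 buffer containing 150 mM NaCl, 0.1 mM GDP and 0.05% NP40; unlabeled peptide titration served as control.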

For assay [5], the target named is Cytochrome P450 3A4 (Homo sapiens) (UniProt P08684). The assay is described as follows: qHTS Assay for Activators of Cytochrome P450 3A4 (AID 885). Further: nearly all actives have a fitted effect of over 65% in size. In a few lines:
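Using 20nM recombinant human CYP3A4 in potassium phosphate (200mM), substrate Luciferin-PPXE at 25uM, luminescent luciferin detection followed a 60-min RT NADPH reaction; data scaled to 57 uM ketoconazole.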

A short description of assay [6]: qHTS Assay for Identification of Small Molecule Antagonists for NFkB Signaling Pathway (AID 895; active means well fitted inhibition curve with a large enough effect in the signal ratio, with a control signal flat, not every such curve was filed as active; the % refers to the signal ratio; further: potency means the concentration at half of the fitted maximal effect). Summed up: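 ME-180 NFkB-bla cells (beta-lactamase under NFkB response element), plated overnight, treated with compound then 10 pM TNF alpha (about EC50) for 5 hrs at 37 C. LiveBLAzer FRET read at 460/530 nm emission, 405 nm excitation.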
The nature of assay [7]: qHTS Assay for Identification of Small Molecule Agonists for Thrombopoietin (TPO) Signaling Pathway (AID 917). In a few lines: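 Quantitative HTS for pathway activators: compounds were pin-transferred onto IL-3-starved Ba/F3 cells expressing human TPO receptor, TPO was added at its EC50 (26 pM final), and after 24 hrs at 37 C reporter luciferase was measured.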
Assay [8] concerns the target Cytochrome P450 2D6 (Homo sapiens) (UniProt P10635). The assay is described as follows: qHTS Assay for Inhibitors and Substrates of Cytochrome P450 2D6 (AID 891). Further: nearly all actives have a fitted effect of over 60% in size. Further: potency means the concentration at half of the fitted maximal effect. In a few lines: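 Luminescent read-out of luciferin formed by 5 nM human CYP2D6 demethylating 30 uM Luciferin-ME EGE (Km level) over 60 min at room temperature after NADPH regeneration addition. Data normalized to full inhibition by 1.43 uM quinidine.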

The target of assay [9] is Cytochrome P450 2C19 (Homo sapiens) (UniProt P33261). The assay is described as follows: qHTS Assay for Inhibitors and Substrates of Cytochrome P450 2C19 (AID 899). Further: nearly all actives have a fitted effect of over 60% in size. Further: potency means the concentration at half of the fitted maximal effect. In a few lines: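 Signal comes from luciferase acting on luciferin released by CYP2C19-mediated hydroxylation of Luciferin-H EGE, 10uM (KM). Assay mix: 5nM enzyme, 50mM KPO4; 60 min at 37C with NADPH regeneration. Data normalized against 57uM ketoconazole.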

A short description of assay [10]: qHTS Assay for Identification of Small Molecule Agonists for Hypoxia Response Element Signaling Pathway (AID 914; active means well fitted activation curve with a large enough effect in the signal ratio, with a control signal flat, not every such curve was filed as active; the % refers to the signal ratio). The note with it: ME-180 (cervical carcinoma) HRE-bla reporter, beta-lactamase ratio, CoCl2, 17 h; active compounds read high. Summed up:
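AC50 values come from titration-series %Activity, taken as the 460/530nm ratio of CCF4 fluorescence (excitation 405nm). CellSensor HRE-bla ME-180 cells were treated 17 hours at 37 C with compound plus an EC50 level of CoCl2.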

Sequence of Cytochrome P450 2C9 (Homo sapiens) (P11712 whole entry, looked up): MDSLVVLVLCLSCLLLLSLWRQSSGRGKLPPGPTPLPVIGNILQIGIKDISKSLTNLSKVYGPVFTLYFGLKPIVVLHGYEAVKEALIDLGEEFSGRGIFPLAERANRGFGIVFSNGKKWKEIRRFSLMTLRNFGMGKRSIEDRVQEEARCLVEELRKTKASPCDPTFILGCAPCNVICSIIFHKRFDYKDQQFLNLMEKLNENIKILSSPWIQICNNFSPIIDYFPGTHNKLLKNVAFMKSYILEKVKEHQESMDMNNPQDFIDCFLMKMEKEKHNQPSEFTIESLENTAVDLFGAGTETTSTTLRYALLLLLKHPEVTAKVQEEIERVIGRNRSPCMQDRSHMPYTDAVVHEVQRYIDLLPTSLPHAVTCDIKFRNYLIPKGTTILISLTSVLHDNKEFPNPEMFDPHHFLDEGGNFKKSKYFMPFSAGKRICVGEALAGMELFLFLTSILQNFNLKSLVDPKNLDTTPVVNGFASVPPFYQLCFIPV
Sequence of Cytochrome P450 3A4 (Homo sapiens) (P08684 whole entry, looked up): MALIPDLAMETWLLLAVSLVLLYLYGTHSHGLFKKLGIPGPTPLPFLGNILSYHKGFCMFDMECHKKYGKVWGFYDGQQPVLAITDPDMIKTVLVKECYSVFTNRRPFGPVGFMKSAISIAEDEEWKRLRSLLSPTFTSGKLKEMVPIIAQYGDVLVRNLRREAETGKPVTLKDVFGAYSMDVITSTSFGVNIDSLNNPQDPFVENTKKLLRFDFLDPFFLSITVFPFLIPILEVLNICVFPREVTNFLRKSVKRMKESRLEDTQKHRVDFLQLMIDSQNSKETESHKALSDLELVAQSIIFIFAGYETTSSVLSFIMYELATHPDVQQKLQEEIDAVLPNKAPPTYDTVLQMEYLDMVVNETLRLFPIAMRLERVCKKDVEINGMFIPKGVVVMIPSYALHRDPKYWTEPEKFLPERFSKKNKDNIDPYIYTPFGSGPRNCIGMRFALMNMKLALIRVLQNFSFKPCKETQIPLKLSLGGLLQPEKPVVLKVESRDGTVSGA
Sequence of Guanine nucleotide-binding protein G(i) subunit alpha-1 (Homo sapiens) (P63096 whole entry, looked up): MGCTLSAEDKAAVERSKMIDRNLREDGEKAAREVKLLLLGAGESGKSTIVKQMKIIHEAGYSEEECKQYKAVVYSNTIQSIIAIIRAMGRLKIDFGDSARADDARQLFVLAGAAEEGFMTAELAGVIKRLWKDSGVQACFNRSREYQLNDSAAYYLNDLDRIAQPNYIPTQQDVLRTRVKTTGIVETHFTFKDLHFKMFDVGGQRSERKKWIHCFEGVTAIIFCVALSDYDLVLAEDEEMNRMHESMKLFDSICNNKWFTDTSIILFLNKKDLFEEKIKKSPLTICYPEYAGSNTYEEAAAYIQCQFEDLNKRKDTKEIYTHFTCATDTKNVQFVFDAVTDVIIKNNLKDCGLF
Sequence of Cytochrome P450 2D6 (Homo sapiens) (P10635 whole entry, looked up): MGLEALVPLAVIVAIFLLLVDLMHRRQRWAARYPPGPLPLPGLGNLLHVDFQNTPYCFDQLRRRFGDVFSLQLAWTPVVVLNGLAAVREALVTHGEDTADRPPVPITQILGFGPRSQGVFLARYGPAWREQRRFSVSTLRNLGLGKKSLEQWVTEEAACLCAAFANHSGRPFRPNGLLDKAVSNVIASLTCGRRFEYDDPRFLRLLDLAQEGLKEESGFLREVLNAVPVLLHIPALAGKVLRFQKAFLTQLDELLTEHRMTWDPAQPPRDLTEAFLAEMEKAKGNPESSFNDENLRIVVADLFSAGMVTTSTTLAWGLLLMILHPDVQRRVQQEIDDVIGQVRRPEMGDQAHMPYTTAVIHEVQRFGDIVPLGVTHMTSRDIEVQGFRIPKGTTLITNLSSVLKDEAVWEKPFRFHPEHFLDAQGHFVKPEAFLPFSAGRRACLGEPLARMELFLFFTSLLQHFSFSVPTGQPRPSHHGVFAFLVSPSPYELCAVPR
Sequence of Cytochrome P450 2C19 (Homo sapiens) (P33261 whole entry, looked up): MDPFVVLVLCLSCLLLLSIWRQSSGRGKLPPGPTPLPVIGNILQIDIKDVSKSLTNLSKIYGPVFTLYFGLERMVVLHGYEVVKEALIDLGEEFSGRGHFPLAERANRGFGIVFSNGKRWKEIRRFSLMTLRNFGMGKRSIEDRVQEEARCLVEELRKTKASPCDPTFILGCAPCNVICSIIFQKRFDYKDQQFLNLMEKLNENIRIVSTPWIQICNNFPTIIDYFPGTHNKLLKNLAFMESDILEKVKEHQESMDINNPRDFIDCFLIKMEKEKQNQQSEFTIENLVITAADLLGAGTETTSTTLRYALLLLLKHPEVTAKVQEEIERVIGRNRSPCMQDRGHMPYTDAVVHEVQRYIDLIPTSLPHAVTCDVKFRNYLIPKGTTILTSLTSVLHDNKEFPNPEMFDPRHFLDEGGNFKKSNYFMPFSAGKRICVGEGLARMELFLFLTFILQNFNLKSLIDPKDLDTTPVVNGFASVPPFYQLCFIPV

As for `Cc1ccnc2c1NC(=O)c1cccnc1N2C1CC1`, the compound was called inactive in assay [1].

Take `Nc1nc(=S)c2[nH]cnc2[nH]1`: the call in [1] was inactive. Further, the Potency in assay [2] is 31.6 µM (active).

With `O=C(O)c1cc(=O)[nH]c(=O)[nH]1`, in assay [1], the outcome was inactive.

Turning to `COC(=O)Nc1nc2ccc(C(=O)c3ccccc3)cc2[nH]1`, the compound was called inactive in [3] and in assay [1]. Also, in assay [2], the Potency result is “inactive”.

On to `OCc1ccc(-c2nn(Cc3ccccc3)c3ccccc23)o1`, for which the result in assay [4], in assay [5] and in assay [7] was inactive. Moreover, the Potency in assay [6] was 8.91 µM (active).

For the compound `CCn1cc(C(=O)O)c(=O)c2cc(F)c(N3CCNCC3)nc21`, the outcome in [3] and in assay [1] was inactive. In addition, in [2], the Potency entry was “inactive”.

As to `Nc1ccc(S(=O)(=O)Nc2ccccn2)cc1`, in assay [1], the result was inactive. Also, the Potency result in assay [2] is “inactive”.

Turning to `CC(=O)CC(c1ccccc1)c1c(O)c2ccccc2oc1=O` (configuration not stated), in assay [1], the result was inactive. Moreover, the Potency entry in assay [2] was “inactive”.

With `COc1c(N2CCNC(C)C2)c(F)cc2c(=O)c(C(=O)O)cn(C3CC3)c12` (configuration not stated), in assay [1], the call was inactive. The Potency result in assay [2] was “inactive”.

`O=c1oc2c(O)c(O)cc3c(=O)oc4c(O)c(O)cc1c4c23`: in [1], the compound was called inactive. Besides, the Potency entry in [8] and in [2] was “inactive” in each case. The Potency in assay [9] was 31.6 µM (active).

In the case of `Cc1ncc([N+](=O)[O-])n1CCO`, in assay [1], the compound was classed as inactive. In [2], the Potency entry is “inactive”.

`Nc1nc(N)c2nc(CNc3ccc(C(=O)NC(CCC(=O)O)C(=O)O)cc3)cnc2n1` (configuration not stated): the compound was classed as inactive in [1]. Besides, the Potency entry in assay [2] was “inactive”.

`CC(C)(C)NC(=O)[C@H]1CC[C@H]2[C@@H]3CC[C@H]4NC(=O)C=C[C@]4(C)[C@H]3CC[C@]12C`: in assay [4], the result was inactive.

With `N[C@@H](Cc1ccc(O)c(O)c1)C(=O)O`, the result in [4] and in [7] was inactive. For the same compound, the Potency result in assay [6] is “inactive”.

As for `CCOC(=O)c1ccc(OC(=O)CCCCCN=C(N)N)cc1`, the compound was classed as inactive in [3]. Moreover, in [8], the Potency was 0.316 µM (active).

Consider `Cc1cc(NS(=O)(=O)c2ccc(N)cc2)no1`, for which, in assay [2], the Potency result was “inactive”.

As to `CN(C)CCc1c[nH]c2ccc(CS(=O)(=O)N3CCCC3)cc12`, the result in [1] was inactive. In addition, in assay [2], the Potency result is “inactive”.

As for `Oc1c(Cl)cc(Cl)c2cccnc12`, the Potency entry in [2] is “inactive”.

Take `COc1ccc2cc3[n+](cc2c1OC)CCc1cc2c(cc1-3)OCO2`: the compound was called inactive in [5]. Besides, in [8], the Potency is 2.51 µM (active). Further, in assay [2], the Potency result was “inactive”.

In the case of `CCCCCCNC(=O)n1cc(F)c(=O)[nH]c1=O`, in assay [2], the Potency entry is “inactive”.

Turning to `COc1cnc(NS(=O)(=O)c2ccc(N)cc2)nc1`, the call in assay [1] was inactive. Further, the Potency entry in [2] was “inactive”. Moreover, the activation in [10] was 5.32%.

Regarding `CN(C)c1ccc(C(=C2C=CC(=[N+](C)C)C=C2)c2ccc(N(C)C)cc2)cc1`, in assay [5], the result was inactive. Moreover, in [2], the Potency result was “inactive”.

On to `CC1=NN(c2ccccc2)C(=O)C1`, for which the compound was called inactive in [5]. In addition, in [2], the Potency entry was “inactive”.

Consider `CC1=CC(=O)c2ccccc2C1=O`, for which, in [5], the result was inactive. Also, the Potency was 7.94 µM (active) in assay [8] and 2.51 µM (active) in assay [9]. The Potency result in [2] was “inactive”.

For the compound `COc1cc([C@@H]2c3cc4c(cc3[C@H](O)[C@H]3COC(=O)[C@H]23)OCO4)cc(OC)c1OC`, the outcome in assay [5] was inactive.

Consider `CCCc1cc(C(N)=S)ccn1`, for which the Potency result in assay [2] was “inactive”.

On to `C1CCC(C(CC2CCCCN2)C2CCCCC2)CC1` (configuration not stated), for which, in assay [5], the result was inactive. The Potency entry in [2] is “inactive”.

In the case of `CN(Cc1cc(Br)cc(Br)c1N)C1CCCCC1`, in assay [2], the Potency entry was “inactive”.

As to `COC(=O)Nc1nc2ccc(S(=O)c3ccccc3)cc2[nH]1` (configuration not stated), the Potency entry in assay [2] is “inactive”.

Turning to `CCCOc1ccc(C(=O)OCCN(CC)CC)cc1N`, the Potency entry in [9] was “inactive”.

For the compound `NCCCC(O)(P(=O)(O)O)P(=O)(O)O`, in assay [2], the Potency result was “inactive”.

For `CCCCS(=N)(=O)CCC(N)C(=O)O` (configuration not stated), the compound was called inactive in assay [5]. Further, in [2], the Potency entry is “inactive”.

`CCn1cc(C(=O)O)c(=O)c2cc(F)c(N3CCNCC3)cc21`: in assay [2], the Potency result was “inactive”.

For `CNNCc1ccc(C(=O)NC(C)C)cc1`, in [10], the activation is 9.99%.

As to `CC(C)(Sc1cc(C(C)(C)C)c(O)c(C(C)(C)C)c1)Sc1cc(C(C)(C)C)c(O)c(C(C)(C)C)c1`, in assay [2], the Potency result was “inactive”.

`CN(CCOc1ccc(CC2SC(=O)NC2=O)cc1)c1ccccn1` (configuration not stated): the Potency entry in assay [2] is “inactive”.

Turning to `OC(Cn1cncn1)(Cn1cncn1)c1ccc(F)cc1F`, the Potency result in [2] is “inactive”.

As for `NNC(=O)c1ccncc1`, the result in assay [5] was inactive. The Potency result in [2] is “inactive”.

With `N=C(N)c1ccc(OCCCCCOc2ccc(C(=N)N)cc2)cc1`, the Potency result in assay [2] was “inactive”. Further, the activation in [10] is 3.68%.

As for `CCc1cc(C(N)=S)ccn1`, the Potency entry in assay [2] is “inactive”.

As for `COc1cc(NS(=O)(=O)c2ccc(N)cc2)nc(OC)n1`, the Potency entry in assay [2] is “inactive”.

Turning to `NC(=O)N1c2ccccc2CC(=O)c2ccccc21`, the Potency result in assay [2] was “inactive”.

Consider `CN1CCCC(n2nc(Cc3ccc(Cl)cc3)c3ccccc3c2=O)CC1` (configuration not stated), for which the Potency entry in assay [2] was “inactive”.

`COc1ccc(C(=O)CC(=O)c2ccc(C(C)(C)C)cc2)cc1`: the result in assay [1] was inactive. In assay [2], the Potency entry was “inactive”.

As to `Cc1cccc(Nc2ccncc2S(=O)(=O)NC(=O)NC(C)C)c1`, in assay [5], the outcome was inactive. Moreover, in assay [2], the Potency entry is “inactive”.

Consider `Cc1cccc(N(C)C(=S)Oc2ccc3ccccc3c2)c1`, for which the call in assay [5] was inactive. In assay [2], the Potency result is “inactive”.
